Values joined by “and” are separate entries in the source; they are usually repeats but may differ in a detail not shown here. Identical values can stand only once. Inconclusive results are not listed. Active and inactive are the calls of the source. The call rests on the fitted dose curve; in most records, active means well fitted cell-killing curve with a large enough effect; inconclusive means small, poorly fitted or top-dose-only effect; inactive means flat fitted curve, though single readings scatter.
Experiment: Cell Viability - N2a (AID 540);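 further: plate controls were DMSO alone for no effect and tamoxifen control for full effect; nearly all actives have a fitted effect of over 45% in size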
Conditions: N2a mouse neuroblastoma cell viability; at 92.2 µM (top of the series)
From the text: NIH Chemical Genomics Center [NCGC]
NIH Molecular Libraries Screening Centers Network [MLSCN]
National Institutes of Environmental Health Sciences [NIEHS]
National Toxicology Program [NTP]
We have developed a 1536-well cell-based assay for quantitative high throughput screening (qHTS) against a number of cell lines to determine in vitro cytotoxicity of small molecules. This particular assay uses the N2a cell line which is derived from mouse neuroblastoma.
NCGC Assay Protocol Summary:
The CellTiter-Glo luminescent cell viability assay (Promega) is a homogeneous method to measure the number of viable cells in culture. The end point readout of this assay is based on quantitation of intracellular ATP, an indicator of metabolic activity, using the luciferase reaction. Luciferase catalyzes the oxidation of beetle Luciferin to oxyluciferin and light in the presence of ATP. The luminescent signal is proportional to amount of ATP present.
Using the CellTiter-Glo luminescent cell viability assay, the amount of cellular ATP was measured in the N2a cell line with complete culture medium following compound treatment for 40 hours. The assay was performed in opaque white Kalypsys 1536-well plates. In the screen, tamoxifen and doxorubicin were used as positive controls. Library compounds were measured for their ability to cause acute toxicity in the cell line, as reflected by a decrease in intracellular ATP levels, in a concentration-dependent manner. […] AC50 values were determined from concentration-response data modeled with the standard Hill equation.
qHTS protocol for CellTiter Glo N2a cellular assay
[Step] [Parameter] [Value] [Description]
1. Reagent; 5 uL; 1500 N2a cells/well
2. Time; 5 hr; 37 °C incubation
4. Controls; 23 nL; Tamoxifen 0.34 uM to 100 uM & Doxorubicin 0.02 nM to 100 uM
5. Time; 40 hr; 37 °C incubation
6. Reagent; 5 uL; CellTiter Glo reagent
7. Time; 20 min; Room Temperature
8. Detection; Luminescence; Viewlux plate reader
Keywords: cell viability, cytotoxicity, N2a cell line, luminescence, NTPHTS, NTPHTS_NCGC, NIEHS, EPA, DSSTox, MLSMR, MLSCN, NIH Roadmap, qHTS, NCGC

SMILES	activity change, negative = cytotoxicity
OB(O)O	-10.8% (inactive)
CC[C@H]1OC(=O)[C@H](C)[C@@H](O[C@H]2C[C@@](C)(OC)[C@@H](O)[C@H](C)O2)[C@H](C)[C@@H](O[C@@H]2O[C@H](C)C[C@H](N(C)C)[C@H]2O)[C@](C)(O)C[C@@H](C)CN(C)[C@H](C)[C@@H](O)[C@]1(C)O	-23.6% (inactive)
O=P(O)(O)O	-12.4% (inactive)
CC/C=C\C/C=C\C/C=C\CCCCCCCC(=O)O	-20.9% (inactive)
CO/N=C(/C(=O)N[C@@H]1C(=O)N2C(C(=O)O)=C(COC(N)=O)CS[C@H]12)c1ccco1	8.73% (inactive)
Nc1ccc(N=Nc2ccccc2)c(N)n1	-30.4% (inactive)
C[C@H](CCC(=O)O)[C@H]1CC[C@H]2[C@@H]3[C@H](O)C[C@@H]4C[C@H](O)CC[C@]4(C)[C@H]3C[C@H](O)[C@]12C	-9.32% (inactive)
CC(C)O	-11.4% (inactive)
CCCCO	-5.68% (inactive) and -4.88% (inactive)
COC(=O)c1ccccc1O	0.567% (inactive)
[O-][N+](=Nc1ccccc1)c1ccccc1	4.21% (inactive)
c1ccc2ccccc2c1	6.48% (inactive)
Nc1nccs1	4.71% (inactive)
C/C=C/C=C/C(=O)O	-0.963% (inactive)
C=C1C(CCl)(CCl)C2(Cl)C(Cl)C(Cl)C1(Cl)C2(Cl)Cl (stereo not drawn)	-112% (active)
Cc1ncc[nH]1	-1.34% (inactive)
OC[C@H]1O[C@@H]2O[C@H]3[C@H](O)[C@@H](O)[C@@H](O[C@H]4[C@H](O)[C@@H](O)[C@@H](O[C@H]5[C@H](O)[C@@H](O)[C@@H](O[C@H]6[C@H](O)[C@@H](O)[C@@H](O[C@H]7[C@H](O)[C@@H](O)[C@@H](O[C@H]1[C@H](O)[C@H]2O)O[C@@H]7CO)O[C@@H]6CO)O[C@@H]5CO)O[C@@H]4CO)O[C@@H]3CO	-3.62% (inactive)

SMILES	activity change, negative = cytotoxicity
NC(N)=O	12.5% (inactive)
NCCN	5.1% (inactive)
CO	8.2% (inactive)
Nc1ncnc2c1ncn2[C@H]1CC[C@@H](CO)O1	6.32% (inactive)
CCOC(C)OCC	-0.722% (inactive)
OCC(O)CO	-3.4% (inactive) and 8.03% (inactive)
CCCCC	6.23% (inactive)
Cc1ccc(S(=O)(=O)O)cc1C	-7.07% (inactive)
OCl	-0.881% (inactive)
CC1=CC(=O)NS(=O)(=O)O1	-19.6% (inactive)
OCc1ccccc1	4.71% (inactive)
CC1=CCC2CC1C2(C)C (stereo not drawn)	4.74% (inactive)
ClC(Cl)Cl	-12.8% (inactive)
Oc1cccc(O)c1O	-18.3% (inactive)
O.O.O.O.O.O.O.O=S(=O)([O-])[O-].[Co+2]	-16.8% (inactive)
C[C@H](CCC(=O)O)[C@H]1CC[C@H]2[C@@H]3CC[C@@H]4C[C@H](O)CC[C@]4(C)[C@H]3C[C@H](O)[C@]12C	-18.5% (inactive)

Source: PubChem BioAssay (NCATS)
